Shown are actives, neighbours in structure and some others; about 1.6% of the full set was active somewhere.
KCNQ2 block = rat KCNQ2 potassium channel inhibitors, primary screen, cell-based, CHO-K1, FluxOR thallium flux, B-score. Potassium voltage-gated channel subfamily KQT member 2 (Rattus norvegicus), O88943. 20 min; stronger effect = lower value. B-score at 10 µM. 310,000 compounds, 1.1% hits. AID 2156, 2009;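 active means fluorescence ratio B-score at most minus 3 library SDs, with starting brightness B-score within 2 library SDs, cut at about -5.5 in these data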
Target sequence (O88943 whole entry, looked up): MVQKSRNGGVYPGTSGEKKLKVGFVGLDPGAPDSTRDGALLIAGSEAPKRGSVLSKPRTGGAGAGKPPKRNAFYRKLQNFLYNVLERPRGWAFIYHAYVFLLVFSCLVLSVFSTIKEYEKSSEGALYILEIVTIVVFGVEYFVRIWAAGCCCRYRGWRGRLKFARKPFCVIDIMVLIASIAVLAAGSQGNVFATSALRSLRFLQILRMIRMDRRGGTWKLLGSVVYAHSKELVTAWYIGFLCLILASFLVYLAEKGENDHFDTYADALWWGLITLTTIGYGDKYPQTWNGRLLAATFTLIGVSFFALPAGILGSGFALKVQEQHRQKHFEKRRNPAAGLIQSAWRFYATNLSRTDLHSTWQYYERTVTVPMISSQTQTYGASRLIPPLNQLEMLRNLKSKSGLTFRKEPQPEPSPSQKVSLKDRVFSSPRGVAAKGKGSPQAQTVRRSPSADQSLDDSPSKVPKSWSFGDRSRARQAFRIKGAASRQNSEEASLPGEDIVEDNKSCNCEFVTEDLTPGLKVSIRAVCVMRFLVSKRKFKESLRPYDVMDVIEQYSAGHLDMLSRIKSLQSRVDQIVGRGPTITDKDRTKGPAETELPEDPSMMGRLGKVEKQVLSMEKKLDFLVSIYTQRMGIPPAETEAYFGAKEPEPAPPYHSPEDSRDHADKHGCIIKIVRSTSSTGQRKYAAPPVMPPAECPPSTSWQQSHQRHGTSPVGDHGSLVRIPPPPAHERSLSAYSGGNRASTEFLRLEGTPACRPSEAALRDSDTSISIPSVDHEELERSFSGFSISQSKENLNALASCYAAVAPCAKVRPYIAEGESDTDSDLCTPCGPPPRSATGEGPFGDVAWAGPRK
KCNQ2 pot = potentiators of rat KCNQ2 potassium channel; B-score at 10 µM; CHO-K1 KCNQ2, FluxOR thallium flux fluorescence; stronger effect = higher value; 310,000 compounds, 0.54% hits;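 active means fluorescence ratio B-score at least 3 SD of library B-scores, with initial fluorescence B-score within 3 of them, cut at about 5.3 in these data; same plate scores as AID 2156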;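 further: B-score of peak minus minimum over baseline fluorescence ratio after K+ and Tl+ stimulus; positive B-score means potentiation of KCNQ2 with more thallium influx and brighter signal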
* marks the source's active call; other numbers are inactive results; i = inactive; . = no result shown.

SMILES	KCNQ2 block	KCNQ2 pot
Cc1cccc(NC(=O)/C(C#N)=C\c2cccnc2)c1	-6.55*	-6.55
CC(C)(CNC(=S)NCCc1ccccc1)CNC(=S)NCCc1ccccc1	i	.
CCCOC(=O)C[N+](C)(C)CCOC1CC2CCC1(C)C2(C)C (configuration not stated)	i	.
O=C1c2ccccc2C(Nc2ccc(Cl)cn2)N1Cc1ccccc1 (configuration not stated)	-6.49*	-6.49
CS(=O)(=O)c1ccc2nc(NC(=O)c3ccco3)sc2c1	i	0.64
COC(=O)CN1C(=S)N(C)C(=O)/C1=C/c1cccs1	i	.
Cc1onc(-c2ccccc2)c1C(=O)OCC(=O)N(CC(C)C)c1c(N)n(Cc2ccccc2)c(=O)[nH]c1=O	i	.
CCOC(=O)C1CCCN(C(=O)Cn2c(=O)c3cccn3c3cccnc32)C1 (configuration not stated)	i	2.38
CCCOC(=O)c1ccc(Oc2c(-c3ccc(OCC)cc3O)n[nH]c2C)cc1	i	.
CN(Cc1ccccc1)C(=O)COc1ccc(C(C)(C)C)cc1	-5.56*	-5.56
COCC(CN1CCN(C2=NS(=O)(=O)c3ccccc32)CC1)OC(=O)c1ccc(OC)cc1 (configuration not stated)	i	.
Cc1ccccc1NC(=O)CCC(=O)N/N=C/c1ccncc1	i	1.05
O=C(NCc1ccc2c(c1)OCO2)c1nc(S(=O)(=O)Cc2ccccc2)ncc1Cl	i	.
O=C(Nc1cccc(Cl)c1N1CCCC1)c1cc2ccccc2o1	-6.23*	-6.23
CCn1c(=O)c2cc(C(=O)N(C)c3cc(C)ccc3OC)sc2c2ccccc21	-6.39*	-6.39
Cc1ccc(OCC(=O)Nc2ccccc2N2CCCC2)c(C)c1	-5.57*	-5.57
COc1ccc(N(CC(=O)NCCc2cccc(C)c2)S(=O)(=O)c2c(C)noc2C)cc1	i	0.23
Cc1cc(C)n(-c2nc3ccccc3nc2N2CCN(S(=O)(=O)c3ccc4ccccc4c3)CC2)n1	-5.89*	-5.89
CC(=O)Nc1cccc(NC(=O)CCCC2CCCCC2)c1	i	1.89
O=C(Oc1ccccc1)c1ccc2c(c1)C(=O)N(Cc1ccncc1)C2=O	i	0.03
COc1ccc2c(c1)c(C(C)=O)c(C)n2CCc1ccccc1	i	0.07
CCOC(=O)c1ccc(NC(=O)COc2ccc(S(=O)(=O)NC(C)CC)cc2)cc1 (configuration not stated)	i	1.04
Cc1cc(=O)c2cc(Br)ccc2n1CC(=O)NCc1ccccc1	-8.29*	-8.29
CC1Cc2ccccc2N1Cc1cc(=O)c(OCC(=O)NCCc2ccccc2)co1 (configuration not stated)	i	.
COC(=O)c1cccc(NC(=O)CSc2nnc(C3CC3)n2C)c1	i	0.73
SMILES	KCNQ2 block	KCNQ2 pot
CCc1nc(N2CCN(Cc3ccc4c(c3)OCO4)CC2)c2oc3ccccc3c2n1	-6.48*	-6.48
CCc1ccc2[nH]c(=O)c(C(c3nnnn3CC3CCCO3)N3CCCc4ccccc43)cc2c1 (configuration not stated)	i	7.24*
O=C(NNC(=O)c1ccc(Cl)c(Cl)c1)c1cccnc1	i	.
Cc1ccc(S(=O)(=O)CC(=O)Nc2cc(C)on2)cc1	i	1.81
CCOC(=O)c1cccc(-n2c(C)cc(C=O)c2C)c1	i	2.61
C=C1CCN([C@@H](CC(C)C)C(=O)NCc2ccc(Cl)c(Cl)c2)S(=O)(=O)c2ccccc21	i	.
COc1ccccc1N1CCN(C(=O)c2oc3ccc(Br)cc3c2C)CC1	i	.
CC(Oc1ccccc1)C(=O)Nc1cccc(-c2nc3ccccc3[nH]2)c1 (configuration not stated)	-5.57*	-5.57
Cc1ccc(-n2c(SCC(=O)Nc3ccc4c5c(cccc35)CC4)nc(O)c(C)c2=O)cc1	i	7.02*
CC(=O)/C(=N\Nc1ccccc1)Sc1cccc2cccnc12	i	.
CC(C)Cc1ccc(S(=O)(=O)NCC2CCCO2)cc1 (configuration not stated)	i	0.63
CCc1cc2cc(C(=O)N3CCN(c4ccccc4)CC3)sc2s1	i	.
COc1cccc(OC)c1OCCN1CCN(C(c2ccccc2)c2ccccc2)CC1	i	.
CCCC(=O)NCCc1nc2ccccc2n1CCC	i	1.98
CSc1ccc(S(=O)(=O)NCCOc2ccccc2C)cc1	i	.
Clc1ccc(CONc2ncnc3nonc23)c(Cl)c1	i	6.88*
Cc1ccc(C(=O)N[C@@H](C)CN2C3=NC[C@H](C(C)C)N3C[C@H]2Cc2ccc(O)cc2)cc1Br	i	.
